Screening results as filed in PubChem.
AI-2 QS modul – Vibrio harveyi AI-2 quorum sensing modulation; Vibrio harveyi JMH597 AI-2 luminescence/OD600 ratio, 9 h; hits give low values; strain lacks LuxN and CqsS sensors; 0 = neutral-control median; activity change, % at 7.5 µM; actives 0.4% (n = 300,000); in the data active means activity change below about -75%, passing the limit was not always enough;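 further: luminescence divided by OD600 gain over 9 h not by final OD600 alone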
ALR H2O2 inh – blocks human ALR sulfhydryl oxidase activity | purified ALR, DTT oxidation, H2O2 HRP-luminol luminescence | inhibition, % (concentration not given with the values) | actives 3.8% (n = 290,000) | AID 485317;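 active means mean replicate inhibition above about 79%, with every replicate also reaching it, limit read from the data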
Target sequence (P55789 whole entry, looked up): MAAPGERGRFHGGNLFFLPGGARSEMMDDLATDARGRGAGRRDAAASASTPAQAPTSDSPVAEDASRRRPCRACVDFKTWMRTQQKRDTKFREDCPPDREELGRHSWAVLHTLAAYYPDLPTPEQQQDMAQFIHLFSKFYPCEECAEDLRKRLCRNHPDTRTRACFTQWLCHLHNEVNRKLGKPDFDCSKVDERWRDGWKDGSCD
HIF act – HIF pathway transcriptional activation | U2OS HRE-luciferase reporter, luminescence; normalized: DMSO 0%, desferrioxamine 100% | activation, % at 7.5 µM (by protocol) | actives 0.32% (n = 300,000) | AID 1910;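 active means mean activation of at least 10% of the iron chelator positive control signal, with at least half of replicates also reaching 10%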
Mot1-301 SUMO – inhibitors of SUMOylation pathway: yeast Mot1-301 growth rescue; S. cerevisiae Mot1-301 growth rescue, ATP luminescence, 38.5C; percent above DMSO median, 100 means doubled; growth rescue, % at 18.8 µM; actives 1% (n = 320,000);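 active means every valid replicate shows activation above 250% relative to neutral control wells; inactive means the rest, any valid replicate at or below 250%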
Each line names hits and unclear results; the compound was inactive in the other large screens. Shown are actives, neighbours in structure and some others; about 4.8% of the full set was active somewhere.

CCN(CC)C(=O)COc1coc(CN2CCN(c3ccccc3F)CC2)cc1=O	none
Cc1cc(C)cc(NC(=O)CCc2c(C)nn(-c3ccc(N4CCOCC4)nn3)c2C)c1	none
O=C(COc1ccccc1)Nc1ncc2c(n1)CCCC2=O	Mot1-301 SUMO 292
CCCCN(Cc1ccco1)C(=O)C1CCCN(c2ncnc3c2nc2n3CCCCC2)C1 (stereo unspecified)	none
CC1(C)CC(=O)C2=C(C1)Nc1ccccc1NC2c1ccc(F)cc1 (stereo unspecified)	ALR H2O2 inh 99
N=c1c2c(n(Cc3ccc(Br)cc3)c3c1CCC3)CCCC2	none
Cc1ccc(N=Nc2ccc(O)c3ncccc23)cc1	HIF act 147
Cc1ccc(Nc2c([N+](=O)[O-])ccc3nonc23)cc1C	none
COc1cc(C(=O)OC(C)c2ccc(F)cc2)ccc1OCC(=O)N1CCOCC1 (stereo unspecified)	none (no result: AI-2 QS modul, HIF act)
Cc1cc(C)cc(NS(=O)(=O)c2c(C)[nH]c(=O)[nH]c2=O)c1	none
Nc1nc(Nc2ccccc2)nc(NCc2ccccc2)c1[N+](=O)[O-]	ALR H2O2 inh 86
COc1ccc(/C=C2\Oc3cc(OCC(=O)N4CCC[C@H]4CO)ccc3C2=O)c(OC)c1	none
Cc1ccc(NC(=O)CSc2nc3ccccc3c(=O)n2CCCN2CCCCC2)cc1C	ALR H2O2 inh 98 (no result: Mot1-301 SUMO)
COc1ccc(NC(=O)CSC2CC(=O)N(c3ccc4c(c3)OCCO4)C2=O)cc1 (stereo unspecified)	ALR H2O2 inh 98.5
CN1CCN(S(=O)(=O)c2cccc(C(=O)NCCOc3ccccc3F)c2)CC1	none
Cc1ccccc1CC(=O)N1CCCC(CNC(=O)c2ccc(F)cc2)C1 (stereo unspecified)	none
CCN(CC)C(=N)/C(C#N)=N/Nc1ccc(C)cc1	ALR H2O2 inh 99
Cc1cc(C(=O)N2CCCC(Nc3ccc(C(C)C)cc3)C2)nn1C (stereo unspecified)	ALR H2O2 inh 98.6
CCN(CC)CCNS(=O)(=O)c1ccc(C(=O)NN)cc1	ALR H2O2 inh 98
COc1ccc(/C=N/NC(=O)C(N)=O)c(OC)c1OC	none
C/C(=N\Nc1cccc2cccnc12)c1ccc[nH]1	ALR H2O2 inh 96
Cc1cc(NC(=O)c2sc(Nc3ccc(F)cc3)nc2N)no1	ALR H2O2 inh 97
COc1cccc(/C=N/Nc2ncnc(Cl)c2N)c1O	AI-2 QS modul -82
C=CCN(C(=O)CNS(=O)(=O)c1ccccc1)C(C(=O)NCCOC)c1cccnc1 (stereo unspecified)	none (no result: ALR H2O2 inh)
CCCOc1ccc(C(F)(F)F)cc1NC(=O)c1cc(C)on1	none (no result: AI-2 QS modul, ALR H2O2 inh, HIF act)
S=C(N/N=C/c1ccco1)NC1CC2CCC1C2 (stereo unspecified)	ALR H2O2 inh 98
COc1cccc(CN2CCNC(=O)C2CC(=O)N(C)CCC2CCOCC2)c1OC (stereo unspecified)	none
CCCN1CCN(CC(O)COC(c2ccc(OC)cc2)c2ccc(OC)cc2)CC1 (stereo unspecified)	none (no result: ALR H2O2 inh)
CCC(=O)NC(=S)Nc1ccc(NC(=O)COc2ccc(Cl)c(C)c2)cc1	none
CCC(=O)N1CCc2cc(S(=O)(=O)N3CCN(c4cc(Cl)ccc4C)CC3)ccc21	none
COc1cccc(/C=N/Nc2nc3ccccc3n3cnnc23)c1O	none
O=c1[nH][nH]c(C(F)(F)F)c1C=Nc1ccccc1	none
CCN(CC)c1ccc(/C=N/n2c(C)nc3ccccc3c2=O)cc1	none (no result: ALR H2O2 inh)
Cc1cc(OCC(=O)NNC(=S)NC(=O)c2ccc(Br)o2)ccc1Cl	ALR H2O2 inh 87.9 (no result: HIF act)
C=CCn1c(SCc2csc(-c3ccc(C)cc3)n2)nnc1-c1ccccc1OC	ALR H2O2 inh 99
S=c1[nH]nc(-c2ccco2)n1/N=C/c1ccccn1	ALR H2O2 inh 98
Cc1ccc2oc(C(=O)NCc3ncc(C)[nH]3)c(C)c2c1	none
O=C(C1CCCN(Cc2ccccc2F)C1)N1CCc2ccccc2C1 (stereo unspecified)	HIF act 108
COc1ccc(-c2nc(CN3CCCC(C(=O)NC4CCCC4)C3)c(C)o2)cc1 (stereo unspecified)	none
N#Cc1c(-c2ccccc2)[nH]c(=S)[nH]c1=O	none
CC(C)(C)C(=O)CSc1ccc(S(=O)(=O)N2CCN(Cc3ccccc3)CC2)cn1	none (no result: AI-2 QS modul, HIF act)
CC(=O)Nc1ccc2c(c1)CCCC2=O	HIF act 9.6
CCN(Cc1nc2ccccc2c(=O)[nH]1)C(=O)c1ccc(C)c(NC(=O)c2ccco2)c1	none (no result: AI-2 QS modul, HIF act)
CCOC(=O)C1(CCOC)CCN(Cc2ccc3nonc3c2)CC1	Mot1-301 SUMO 327
O=C(CSc1ncnc2ccccc12)c1ccc2c(c1)OCCO2	ALR H2O2 inh 99
O=C(C#Cc1ccccc1)Nc1cccc(F)c1	AI-2 QS modul inconclusive, ALR H2O2 inh 97
COc1ccc(NC(=O)CSc2ncccn2)cc1S(=O)(=O)N1CCCCC1	none (no result: AI-2 QS modul, HIF act)
Cc1ccc(NC(=O)CSc2nn(-c3ccc(Cl)cc3)c(=S)s2)cc1S(=O)(=O)N(C)C	none
COc1cccc(CNC(=O)c2cc(S(=O)(=O)N3CCOCC3)cn2C)c1	none
COc1cccc(/C=N/Nc2ncnc3scc(-c4ccccc4)c23)c1O	HIF act 105
CCN(CCn1cccn1)C(=O)C1CCC(=O)N(CCN2CCOCC2)C1 (stereo unspecified)	none
Cc1ccc(CN2CCN(C(=O)C3CCCO3)CC2)cc1 (stereo unspecified)	ALR H2O2 inh 99
Cc1ccc2nc(C)cc(N/N=C/c3cccnc3)c2c1	ALR H2O2 inh 99.3
O=C(CSCc1ccco1)c1cccs1	ALR H2O2 inh 99
Cc1ccc(NC(=O)c2ccc(NS(=O)(=O)c3ccc4[nH]c(=O)[nH]c4c3)cc2)nc1	none
Cc1cccc(CS(=O)(=O)c2ncc(Cl)c(C(=O)Nc3c(C)cccc3C)n2)c1	ALR H2O2 inh 98 (no result: Mot1-301 SUMO)
COc1ccc(-c2nc(CS(=O)CC(=O)NC3CCCCC3C)c(C)o2)cc1OC (stereo unspecified)	ALR H2O2 inh 99
COc1ccc(OCC(=O)Nc2cc(OC)ccc2N2CCCCC2)cc1	none
CCCCCOc1ccc(C2C(C(=O)c3ccc(C)o3)=C(O)C(=O)N2c2cc(C)on2)cc1 (stereo unspecified)	ALR H2O2 inh 98.1
COc1cc(/C=N\NC(=O)OC(C)(C)C)ccc1OC(=O)c1ccco1	none
CCCN(CCC)S(=O)(=O)c1ccc(C(=O)Nc2ccc(S(=O)(=O)Nc3nnc(CC)s3)cc2)cc1	none
COc1ccc(NCc2nnc(SCC(=O)c3ccc(OC)cc3)o2)cc1	ALR H2O2 inh 98
COCCCn1c(=S)[nH]c2sc3c(c2c1=O)CCCS3	ALR H2O2 inh 99
N#Cc1ccccc1S(=O)(=O)N1CCN(C(=O)C2CC(=O)N(c3ccc4c(c3)OCCO4)C2)CC1 (stereo unspecified)	none (no result: AI-2 QS modul, HIF act)
CC(=O)N1CCN=C1SCc1ccccc1	none
CCC(ONc1ccccc1C(F)(F)F)(C(=O)NN(C)C)c1ccccc1 (stereo unspecified)	none (no result: AI-2 QS modul, HIF act)
COc1ccc(N2CCN(C3CCCN(C(=O)c4cccc(C)n4)C3)CC2)cc1 (stereo unspecified)	none
CCC(C)[C@H](NC(=O)Nc1ccc(S(N)(=O)=O)cc1)C(=O)O (stereo partly specified)	none
Nc1cc(=O)[nH]n1C1CCN(c2ccccc2)CC1	ALR H2O2 inh 94
COc1ccc(CC(=O)N2CCN=C2SCc2ccc([N+](=O)[O-])cc2)cc1	ALR H2O2 inh 99 (no result: Mot1-301 SUMO)
COc1ccc2nc(C)cc(N/N=C/c3cccc(OC)c3O)c2c1	ALR H2O2 inh 87.4
Cc1ccc(C2=NOC(=O)/C2=C\c2ccccc2)cc1	HIF act 31.2
